# Tests used:
# Test in all cases: DAPPL (digital affinity profiling via proximity ligation, sequencing); 10 mM Tris-HCl pH 7.5, 50 mM NaCl, 1 mM DTT, 4% glycerol, room temperature, 30 min; GST-TFs on glutathione beads, 16-mer random dsDNA library, 0.1% formaldehyde crosslink after washing; high values mean tight binding
# [1] = biological target: T1, FLI1 (Homo sapiens, UniProt Q01543 1-452); conditions: protein: recombinant; tags: N-terminal GST; dsDNA, one strand shown
# T1 sequence: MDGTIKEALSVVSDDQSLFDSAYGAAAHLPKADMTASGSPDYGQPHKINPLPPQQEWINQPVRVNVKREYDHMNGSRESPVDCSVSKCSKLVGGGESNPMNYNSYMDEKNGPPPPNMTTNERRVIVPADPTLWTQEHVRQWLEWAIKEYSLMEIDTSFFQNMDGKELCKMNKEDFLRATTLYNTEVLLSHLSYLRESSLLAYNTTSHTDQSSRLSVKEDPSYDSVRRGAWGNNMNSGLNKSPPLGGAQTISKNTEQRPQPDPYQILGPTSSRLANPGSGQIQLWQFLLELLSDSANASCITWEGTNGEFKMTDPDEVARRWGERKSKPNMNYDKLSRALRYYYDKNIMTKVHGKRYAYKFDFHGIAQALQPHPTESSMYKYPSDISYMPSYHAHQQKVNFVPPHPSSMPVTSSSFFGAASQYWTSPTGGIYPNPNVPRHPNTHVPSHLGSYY
# Outline: (§1)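 Pools of DNA-barcoded human transcription factors, expressed in yeast as GST fusions on glutathione beads and combined with a tag-only sample, were incubated with 200 nmole of a 16-mer random double-stranded DNA library. Incubation took 30 min at room temperature in Tris/NaCl/DTT/glycerol buffer and was followed by washing, 0.1% formaldehyde crosslinking, proximity ligation (BsaI/T4 ligase, 1 h, 37 °C), PCR amplification and sequencing on an Illumina NextSeq500. Binding signal is the ratio of a hexamer's read frequency for a factor to its frequency for the tag-only sample.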
# [2] = biological target: T2, ELK1 (Homo sapiens, UniProt P19419 1-428); conditions: protein: recombinant; tags: N-terminal GST; dsDNA, one strand shown
# T2 sequence: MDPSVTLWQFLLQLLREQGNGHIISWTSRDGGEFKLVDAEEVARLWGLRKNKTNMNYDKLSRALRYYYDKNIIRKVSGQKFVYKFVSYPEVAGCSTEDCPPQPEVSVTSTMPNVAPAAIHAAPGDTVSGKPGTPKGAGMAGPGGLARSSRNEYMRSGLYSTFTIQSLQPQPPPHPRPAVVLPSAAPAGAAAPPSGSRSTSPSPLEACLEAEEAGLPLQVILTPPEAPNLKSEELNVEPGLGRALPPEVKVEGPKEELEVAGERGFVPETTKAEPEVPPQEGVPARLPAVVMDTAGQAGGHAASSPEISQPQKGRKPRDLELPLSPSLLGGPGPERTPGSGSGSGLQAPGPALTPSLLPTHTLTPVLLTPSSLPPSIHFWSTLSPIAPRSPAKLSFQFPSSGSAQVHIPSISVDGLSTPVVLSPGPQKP
# Outline: as §1
# [3] = biological target: T3, GABPA (Homo sapiens, UniProt Q06546 1-454); conditions: protein: recombinant; tags: N-terminal GST; dsDNA, one strand shown
# T3 sequence: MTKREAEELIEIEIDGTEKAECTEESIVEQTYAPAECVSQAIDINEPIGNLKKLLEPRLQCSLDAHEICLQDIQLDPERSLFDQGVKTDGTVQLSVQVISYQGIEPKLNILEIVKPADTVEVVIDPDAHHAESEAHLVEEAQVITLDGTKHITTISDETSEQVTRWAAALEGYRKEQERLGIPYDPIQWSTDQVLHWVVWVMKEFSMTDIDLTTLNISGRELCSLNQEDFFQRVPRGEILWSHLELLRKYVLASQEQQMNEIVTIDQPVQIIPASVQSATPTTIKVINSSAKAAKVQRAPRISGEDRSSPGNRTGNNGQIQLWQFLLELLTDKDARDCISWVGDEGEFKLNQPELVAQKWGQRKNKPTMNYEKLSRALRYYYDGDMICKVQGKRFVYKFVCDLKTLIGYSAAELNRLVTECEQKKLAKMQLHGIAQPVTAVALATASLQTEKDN
# Outline: as §1
# [4] = biological target: T4, ERG (Homo sapiens, UniProt P11308 1-479); conditions: protein: recombinant; tags: N-terminal GST; dsDNA, one strand shown
# T4 sequence: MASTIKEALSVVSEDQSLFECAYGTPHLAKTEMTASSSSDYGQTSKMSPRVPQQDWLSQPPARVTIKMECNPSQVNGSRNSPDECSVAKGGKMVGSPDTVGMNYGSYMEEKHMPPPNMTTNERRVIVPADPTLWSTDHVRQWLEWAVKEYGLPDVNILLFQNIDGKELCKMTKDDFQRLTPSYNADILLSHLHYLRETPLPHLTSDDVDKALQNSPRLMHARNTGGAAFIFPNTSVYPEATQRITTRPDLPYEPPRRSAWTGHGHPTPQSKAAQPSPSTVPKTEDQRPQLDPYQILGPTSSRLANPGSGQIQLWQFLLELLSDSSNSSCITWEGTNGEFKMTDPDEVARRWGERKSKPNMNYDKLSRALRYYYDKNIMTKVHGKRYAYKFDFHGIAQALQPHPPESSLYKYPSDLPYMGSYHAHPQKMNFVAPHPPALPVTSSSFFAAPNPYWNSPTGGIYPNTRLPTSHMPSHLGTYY
# Outline: as §1
# [5] = biological target: ELF1 (Homo sapiens, UniProt P32519 1-619); conditions: protein: recombinant; tags: N-terminal GST; dsDNA, one strand shown
# Outline: as §1
# [6] = biological target: T5, EHF (Homo sapiens, UniProt Q9NZC4 1-300); conditions: protein: recombinant; tags: N-terminal GST; dsDNA, one strand shown
# T5 sequence: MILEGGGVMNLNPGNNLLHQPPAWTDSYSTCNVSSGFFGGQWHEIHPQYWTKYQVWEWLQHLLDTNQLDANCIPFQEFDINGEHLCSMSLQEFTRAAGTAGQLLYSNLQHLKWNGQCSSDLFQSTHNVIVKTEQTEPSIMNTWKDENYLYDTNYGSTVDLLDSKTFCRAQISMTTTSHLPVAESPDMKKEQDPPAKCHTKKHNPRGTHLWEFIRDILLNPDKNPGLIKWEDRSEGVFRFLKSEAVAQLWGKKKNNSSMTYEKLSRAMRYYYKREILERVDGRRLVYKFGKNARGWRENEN
# Outline: as §1
# [7] = biological target: SPI1 (Homo sapiens, UniProt P17947 1-270); conditions: protein: recombinant; tags: N-terminal GST; dsDNA, one strand shown
# Outline: as §1
# [8] = biological target: SPIB (Homo sapiens, UniProt Q01892 1-262); conditions: protein: recombinant; tags: N-terminal GST; dsDNA, one strand shown
# Outline: as §1
# [9] = biological target: T6, ELK3 (Homo sapiens, UniProt P41970 1-407); conditions: protein: recombinant; tags: N-terminal GST; dsDNA, one strand shown
# T6 sequence: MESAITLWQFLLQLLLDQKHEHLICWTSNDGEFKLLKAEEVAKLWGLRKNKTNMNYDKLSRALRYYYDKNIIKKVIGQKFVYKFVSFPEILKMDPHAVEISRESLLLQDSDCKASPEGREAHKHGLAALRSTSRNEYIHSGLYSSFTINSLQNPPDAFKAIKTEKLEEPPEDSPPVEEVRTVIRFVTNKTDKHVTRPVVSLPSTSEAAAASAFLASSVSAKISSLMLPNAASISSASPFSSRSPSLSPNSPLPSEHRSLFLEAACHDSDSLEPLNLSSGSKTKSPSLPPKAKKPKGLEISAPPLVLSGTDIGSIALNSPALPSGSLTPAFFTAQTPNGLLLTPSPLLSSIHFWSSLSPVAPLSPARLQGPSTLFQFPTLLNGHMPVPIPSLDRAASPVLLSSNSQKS
# Outline: as §1
# [10] = biological target: T7, FEV (Homo sapiens, UniProt Q99581 1-238); conditions: protein: recombinant; tags: N-terminal GST; dsDNA, one strand shown
# T7 sequence: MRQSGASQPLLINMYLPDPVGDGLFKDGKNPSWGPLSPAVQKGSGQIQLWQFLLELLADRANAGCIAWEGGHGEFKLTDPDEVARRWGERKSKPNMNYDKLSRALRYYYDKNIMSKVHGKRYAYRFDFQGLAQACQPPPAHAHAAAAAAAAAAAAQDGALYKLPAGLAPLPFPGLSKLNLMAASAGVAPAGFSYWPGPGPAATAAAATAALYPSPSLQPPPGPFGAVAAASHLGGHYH
# Outline: as §1
# [11] = biological target: ETV5 (Homo sapiens, UniProt P41161 1-510); conditions: protein: recombinant; tags: N-terminal GST; dsDNA, one strand shown
# Outline: as §1
# [12] = biological target: HSF1 (Homo sapiens, UniProt Q00613 1-529); conditions: protein: recombinant; tags: N-terminal GST; chain copies: 3; dsDNA, one strand shown
# Outline: as §1
# [13] = biological target: T8, SPIC (Homo sapiens, UniProt Q8N5J4 1-248); conditions: protein: recombinant; tags: N-terminal GST; dsDNA, one strand shown
# T8 sequence: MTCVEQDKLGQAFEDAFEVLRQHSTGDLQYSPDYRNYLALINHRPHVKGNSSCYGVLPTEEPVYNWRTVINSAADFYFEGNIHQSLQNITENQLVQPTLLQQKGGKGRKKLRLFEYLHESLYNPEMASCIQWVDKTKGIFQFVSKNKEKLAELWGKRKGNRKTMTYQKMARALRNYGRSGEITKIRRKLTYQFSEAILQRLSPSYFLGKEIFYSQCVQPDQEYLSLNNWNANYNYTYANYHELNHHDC
# Outline: as §1
# [14] = biological target: ELF4 (Homo sapiens, UniProt Q99607 1-663); conditions: protein: recombinant; tags: N-terminal GST; dsDNA, one strand shown
# Outline: as §1
# [15] = biological target: T9, ELK4 (Homo sapiens, UniProt P28324-2 1-405); conditions: protein: recombinant; tags: N-terminal GST; dsDNA, one strand shown
# T9 sequence: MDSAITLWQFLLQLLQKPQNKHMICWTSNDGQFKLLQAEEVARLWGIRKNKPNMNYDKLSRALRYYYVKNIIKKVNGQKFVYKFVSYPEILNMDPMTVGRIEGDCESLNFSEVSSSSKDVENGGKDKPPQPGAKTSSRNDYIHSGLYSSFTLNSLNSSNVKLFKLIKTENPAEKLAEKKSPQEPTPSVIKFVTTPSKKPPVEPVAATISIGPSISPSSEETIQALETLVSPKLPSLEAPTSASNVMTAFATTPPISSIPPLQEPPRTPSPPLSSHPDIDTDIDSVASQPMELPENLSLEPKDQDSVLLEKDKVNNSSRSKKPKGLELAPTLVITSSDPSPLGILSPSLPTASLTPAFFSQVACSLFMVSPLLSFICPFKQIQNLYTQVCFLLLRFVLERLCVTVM
# Outline: as §1
# [16] = biological target: T10, ETV2 (Homo sapiens, UniProt O00321 1-342); conditions: protein: recombinant; tags: N-terminal GST; dsDNA, one strand shown
# T10 sequence: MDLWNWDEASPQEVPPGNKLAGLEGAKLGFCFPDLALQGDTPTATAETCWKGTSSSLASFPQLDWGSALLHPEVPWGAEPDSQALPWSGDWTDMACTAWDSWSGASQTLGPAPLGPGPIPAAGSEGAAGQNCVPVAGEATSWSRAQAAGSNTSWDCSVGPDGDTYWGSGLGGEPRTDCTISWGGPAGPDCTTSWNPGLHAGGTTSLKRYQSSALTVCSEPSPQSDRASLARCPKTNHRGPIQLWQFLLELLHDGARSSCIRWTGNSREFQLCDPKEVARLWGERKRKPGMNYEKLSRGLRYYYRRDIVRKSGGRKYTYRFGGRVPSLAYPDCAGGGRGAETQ
# Outline: as §1
# [17] = biological target: T11, ELF3 (Homo sapiens, UniProt P78545 1-371); conditions: protein: recombinant; tags: N-terminal GST; dsDNA, one strand shown
# T11 sequence: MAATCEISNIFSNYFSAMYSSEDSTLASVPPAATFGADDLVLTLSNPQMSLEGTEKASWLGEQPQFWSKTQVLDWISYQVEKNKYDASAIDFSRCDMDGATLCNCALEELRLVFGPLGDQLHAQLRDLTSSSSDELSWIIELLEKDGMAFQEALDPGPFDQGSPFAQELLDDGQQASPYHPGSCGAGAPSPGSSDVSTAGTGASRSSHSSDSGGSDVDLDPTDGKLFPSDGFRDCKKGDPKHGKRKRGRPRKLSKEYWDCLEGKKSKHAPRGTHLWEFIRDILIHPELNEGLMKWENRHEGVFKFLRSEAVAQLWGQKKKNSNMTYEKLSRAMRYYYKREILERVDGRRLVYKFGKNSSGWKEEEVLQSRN
# Outline: as §1
# [18] = biological target: CRX (Homo sapiens, UniProt O43186 1-299); conditions: protein: recombinant; tags: N-terminal GST; dsDNA, one strand shown
# Outline: as §1
# [19] = biological target: ETV1 (Homo sapiens, UniProt P50549 1-477); conditions: protein: recombinant; tags: N-terminal GST; dsDNA, one strand shown
# Outline: as §1
# ETV1, sequence (P50549 whole entry): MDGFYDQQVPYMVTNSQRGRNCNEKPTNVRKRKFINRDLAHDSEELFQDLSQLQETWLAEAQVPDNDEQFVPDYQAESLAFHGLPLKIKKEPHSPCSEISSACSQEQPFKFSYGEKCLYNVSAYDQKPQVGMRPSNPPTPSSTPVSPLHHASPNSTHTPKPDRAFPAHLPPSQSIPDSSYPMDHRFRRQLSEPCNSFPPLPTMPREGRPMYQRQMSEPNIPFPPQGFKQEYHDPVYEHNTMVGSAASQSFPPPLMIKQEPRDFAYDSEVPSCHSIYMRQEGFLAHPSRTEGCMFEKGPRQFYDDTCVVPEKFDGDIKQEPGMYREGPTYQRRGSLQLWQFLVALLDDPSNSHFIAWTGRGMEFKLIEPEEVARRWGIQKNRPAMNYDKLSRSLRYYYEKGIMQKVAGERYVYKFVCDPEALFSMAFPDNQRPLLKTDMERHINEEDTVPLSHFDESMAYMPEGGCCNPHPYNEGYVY
# SPIB, sequence (Q01892 whole entry): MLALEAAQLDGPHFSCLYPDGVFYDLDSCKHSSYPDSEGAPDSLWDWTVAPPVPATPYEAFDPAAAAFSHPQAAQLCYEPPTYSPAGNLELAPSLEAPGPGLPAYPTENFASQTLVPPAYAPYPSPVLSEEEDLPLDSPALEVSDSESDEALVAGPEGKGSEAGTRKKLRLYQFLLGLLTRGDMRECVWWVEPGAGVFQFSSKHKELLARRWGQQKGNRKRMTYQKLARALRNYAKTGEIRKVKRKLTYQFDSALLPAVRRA
# ELF1, sequence (P32519 whole entry): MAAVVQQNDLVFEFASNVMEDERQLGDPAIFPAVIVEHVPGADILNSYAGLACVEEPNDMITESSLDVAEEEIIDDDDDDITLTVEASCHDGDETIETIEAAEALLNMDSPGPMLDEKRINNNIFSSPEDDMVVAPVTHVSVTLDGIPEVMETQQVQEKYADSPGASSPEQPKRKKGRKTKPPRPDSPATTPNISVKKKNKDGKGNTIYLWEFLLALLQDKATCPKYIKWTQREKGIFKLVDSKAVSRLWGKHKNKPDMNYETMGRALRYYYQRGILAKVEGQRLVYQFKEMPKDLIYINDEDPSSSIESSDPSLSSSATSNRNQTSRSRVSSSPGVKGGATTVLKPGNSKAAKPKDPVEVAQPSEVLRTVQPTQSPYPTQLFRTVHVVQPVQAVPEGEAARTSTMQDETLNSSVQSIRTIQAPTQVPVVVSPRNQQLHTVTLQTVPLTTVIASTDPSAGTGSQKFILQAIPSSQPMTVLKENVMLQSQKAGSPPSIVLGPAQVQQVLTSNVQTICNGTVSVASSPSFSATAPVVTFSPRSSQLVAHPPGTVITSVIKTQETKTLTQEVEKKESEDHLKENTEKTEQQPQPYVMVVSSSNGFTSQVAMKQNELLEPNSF
# HSF1, sequence (Q00613 whole entry): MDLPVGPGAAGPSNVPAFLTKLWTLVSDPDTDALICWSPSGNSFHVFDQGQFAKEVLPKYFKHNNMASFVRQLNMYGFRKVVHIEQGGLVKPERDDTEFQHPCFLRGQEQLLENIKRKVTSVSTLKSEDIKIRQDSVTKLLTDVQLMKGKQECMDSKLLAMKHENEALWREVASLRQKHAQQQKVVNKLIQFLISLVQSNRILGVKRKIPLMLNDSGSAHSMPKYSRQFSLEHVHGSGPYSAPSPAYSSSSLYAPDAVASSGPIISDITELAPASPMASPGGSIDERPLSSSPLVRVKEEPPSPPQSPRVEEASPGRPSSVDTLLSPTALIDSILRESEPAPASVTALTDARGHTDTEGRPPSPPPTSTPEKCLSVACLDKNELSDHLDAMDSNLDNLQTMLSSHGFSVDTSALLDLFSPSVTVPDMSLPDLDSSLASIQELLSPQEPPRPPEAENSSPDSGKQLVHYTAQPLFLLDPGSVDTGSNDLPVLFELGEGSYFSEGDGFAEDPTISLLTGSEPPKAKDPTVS
# CRX, sequence (O43186 whole entry): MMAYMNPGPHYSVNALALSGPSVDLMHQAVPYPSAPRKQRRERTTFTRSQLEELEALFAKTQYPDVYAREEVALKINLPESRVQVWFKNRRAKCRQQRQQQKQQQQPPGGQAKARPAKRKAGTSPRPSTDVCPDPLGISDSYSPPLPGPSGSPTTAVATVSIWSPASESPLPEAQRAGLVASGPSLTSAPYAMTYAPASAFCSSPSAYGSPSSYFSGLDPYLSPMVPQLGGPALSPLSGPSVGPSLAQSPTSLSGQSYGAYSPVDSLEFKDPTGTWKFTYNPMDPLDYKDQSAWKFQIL
# ETV5, sequence (P41161 whole entry): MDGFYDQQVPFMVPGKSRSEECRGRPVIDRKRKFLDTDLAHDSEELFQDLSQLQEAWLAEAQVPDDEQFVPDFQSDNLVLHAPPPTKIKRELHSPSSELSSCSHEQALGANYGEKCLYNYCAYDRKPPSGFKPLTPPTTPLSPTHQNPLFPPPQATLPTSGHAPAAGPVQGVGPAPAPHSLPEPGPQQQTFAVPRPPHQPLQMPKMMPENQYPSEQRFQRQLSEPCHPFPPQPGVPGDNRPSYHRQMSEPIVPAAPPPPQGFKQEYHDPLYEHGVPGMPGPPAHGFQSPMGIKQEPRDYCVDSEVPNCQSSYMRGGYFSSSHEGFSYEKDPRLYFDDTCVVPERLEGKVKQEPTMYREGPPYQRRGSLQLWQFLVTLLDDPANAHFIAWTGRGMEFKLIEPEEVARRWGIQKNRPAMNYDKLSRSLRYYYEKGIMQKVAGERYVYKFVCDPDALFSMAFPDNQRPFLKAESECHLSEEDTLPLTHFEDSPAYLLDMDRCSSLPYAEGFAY
# ELF4, sequence (Q99607 whole entry): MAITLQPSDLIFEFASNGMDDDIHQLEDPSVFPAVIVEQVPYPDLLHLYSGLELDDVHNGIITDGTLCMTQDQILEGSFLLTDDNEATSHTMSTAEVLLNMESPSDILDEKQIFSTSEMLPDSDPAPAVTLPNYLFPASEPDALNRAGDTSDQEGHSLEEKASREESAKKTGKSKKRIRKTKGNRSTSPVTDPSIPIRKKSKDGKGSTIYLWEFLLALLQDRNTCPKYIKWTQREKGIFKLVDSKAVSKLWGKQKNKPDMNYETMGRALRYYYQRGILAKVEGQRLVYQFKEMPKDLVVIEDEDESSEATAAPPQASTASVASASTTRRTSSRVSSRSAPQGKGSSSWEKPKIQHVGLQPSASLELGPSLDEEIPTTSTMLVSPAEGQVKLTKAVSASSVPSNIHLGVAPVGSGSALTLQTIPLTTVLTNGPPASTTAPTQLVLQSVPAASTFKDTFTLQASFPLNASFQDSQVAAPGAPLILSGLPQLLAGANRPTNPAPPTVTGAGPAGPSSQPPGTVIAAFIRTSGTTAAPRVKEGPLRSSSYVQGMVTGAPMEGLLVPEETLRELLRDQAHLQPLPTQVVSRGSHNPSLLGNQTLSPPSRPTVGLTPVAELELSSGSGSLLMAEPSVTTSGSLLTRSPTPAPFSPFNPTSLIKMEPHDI
sequence,measurement,setting,value
CTTCAT,binding signal,[1],"1.6 fold enrichment (6-mer frequency, TF over GST control)"
same,binding signal,[2],"1.45 fold enrichment (6-mer frequency, TF over GST control)"
same,binding signal,[3],"1.45 fold enrichment (6-mer frequency, TF over GST control)"
same,binding signal,[4],"1.4 fold enrichment (6-mer frequency, TF over GST control)"
same,binding signal,[5],"1.52 fold enrichment (6-mer frequency, TF over GST control)"
same,binding signal,[6],"1.31 fold enrichment (6-mer frequency, TF over GST control)"
same,binding signal,[7],"1.49 fold enrichment (6-mer frequency, TF over GST control)"
same,binding signal,[8],"1.48 fold enrichment (6-mer frequency, TF over GST control)"
same,binding signal,[9],"1.38 fold enrichment (6-mer frequency, TF over GST control)"
same,binding signal,[10],"1.46 fold enrichment (6-mer frequency, TF over GST control)"
same,binding signal,[11],"1.49 fold enrichment (6-mer frequency, TF over GST control)"
same,binding signal,[12],"1.34 fold enrichment (6-mer frequency, TF over GST control)"
same,binding signal,[13],"1.36 fold enrichment (6-mer frequency, TF over GST control)"
same,binding signal,[14],"1.4 fold enrichment (6-mer frequency, TF over GST control)"
same,binding signal,[15],"1.53 fold enrichment (6-mer frequency, TF over GST control)"
same,binding signal,[16],"1.39 fold enrichment (6-mer frequency, TF over GST control)"
same,binding signal,[17],"1.56 fold enrichment (6-mer frequency, TF over GST control)"
same,binding signal,[18],"1.3 fold enrichment (6-mer frequency, TF over GST control)"
same,binding signal,[19],"1.5 fold enrichment (6-mer frequency, TF over GST control)"
